In PubChem BioAssay (NCI):
This is part of a sample that, as a whole, favours compounds with a hit. Of some 79,000 tested, about 15% had one in any assay. Values without a mark were called inactive. Activity calls are given as the source filed them. No stated cut-off is given here; in the data, active means growth inhibition above about 70%; inactive means the rest.

Assays:
[1] = NCI Yeast Anticancer Drug Screen. Data for the rad50 strain (AID 155);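 further: 0% = growth of vehicle-only cultures of the same strain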; conditions: S. cerevisiae rad50 strain growth inhibition, hits give high values
In short: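 Inhibition values express reduced yeast growth in compound-treated cultures relative to vehicle-treated controls.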

[2] = NCI Yeast Anticancer Drug Screen. Data for the mec2-1 strain (AID 157); conditions: S. cerevisiae mec2-1 strain, hits give high values
In short: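 Growth inhibition is read against vehicle-treated controls after compound exposure of the mec2-1 yeast strain, which is defective in DNA damage repair or cell cycle control.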

[3] = NCI Yeast Anticancer Drug Screen. Data for the sgs1 mgt1 strain (AID 161);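 further: 0% = growth of cultures given vehicle only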; conditions: S. cerevisiae sgs1 mgt1 strain, hits give high values
In short: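 Percent growth inhibition was derived by comparing compound-exposed mutant yeast with vehicle-exposed cultures. The strain carries alterations in DNA damage repair.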

[4] = NCI Yeast Anticancer Drug Screen. Data for the cln2 rad14 strain (AID 165);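 further: 0% = growth equal to vehicle treated cultures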; conditions: S. cerevisiae cln2 rad14 strain, hits give high values
In short: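 Growth inhibition, relative to vehicle-treated controls, is the read-out. The test organism is a yeast strain with defined genetic alterations, cln2 rad14.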

[5] = NCI Yeast Anticancer Drug Screen. Data for the bub3 strain (AID 167); conditions: S. cerevisiae bub3 mutant strain, hits give high values
In short: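 Steps: expose the mutant yeast strain to compound; grow alongside vehicle-treated cultures; measure growth; express inhibition against the vehicle cultures.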

[6] = NCI Yeast Anticancer Drug Screen. Data for the mlh1 rad18 strain (AID 175); conditions: S. cerevisiae mlh1 rad18 strain growth inhibition, hits give high values
In short: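 Cells of a genetically altered yeast strain, deficient in DNA damage repair, were treated with compound. Their growth was then compared with that of vehicle-treated cultures to give inhibition.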

[7] = at 5.0 µM (retest, dose inferred, filed as 0.5)
[8] = at 50.0 µM (retest, dose inferred, filed as 5.0)

In the case of `CN(C(=O)c1ccc(Cl)cc1)C(=S)N1CCN(c2ccccc2)CC1`, the growth inhibition [1, 7] is reported as -11%, the growth inhibition [1, 8] is reported as 72% (active) and the growth inhibition ([1]; at 50.0 µM) is reported as 80.3% (active). For the same compound, the growth inhibition [2, 7] was -5%, the growth inhibition [2, 8] was 80% (active) and the growth inhibition ([2]; at 50.0 µM) was 74.1% (active). For the same compound, the growth inhibition [3, 7] was -16%, the growth inhibition [3, 8] was 82% (active) and the growth inhibition ([3]; at 50.0 µM) was 79% (active). It also gave a growth inhibition [4, 7] of 3%, a growth inhibition [4, 8] of 41% and a growth inhibition ([4]; at 50.0 µM) of 61.2%. The growth inhibition [5, 7] was 1%, the growth inhibition [5, 8] was 88% (active) and the growth inhibition ([5]; at 50.0 µM) was 63.5%. For the same compound, the growth inhibition [6, 7] was -10%, the growth inhibition [6, 8] was 89% (active) and the growth inhibition ([6]; at 50.0 µM) was 72.5% (active).

With `C/C(=N/Nc1ccc([N+](=O)[O-])cc1[N+](=O)[O-])C(=O)O` the growth inhibition [1, 7] was 11%, the growth inhibition [1, 8] was 69% and the growth inhibition ([1]; at 50.0 µM) was 95.3% (active). The growth inhibition [2, 7] was 2%, the growth inhibition [2, 8] was 63% and the growth inhibition ([2]; at 50.0 µM) was 59.8%. For the same compound, the growth inhibition [3, 7] was -1%, the growth inhibition [3, 8] was 76% (active) and the growth inhibition ([3]; at 50.0 µM) was 97.5% (active). It also gave a growth inhibition [4, 7] of -1%, a growth inhibition [4, 8] of 21% and a growth inhibition ([4]; at 50.0 µM) of 13.2%. The growth inhibition [5, 7] was -1%, the growth inhibition [5, 8] was 72% (active) and the growth inhibition ([5]; at 50.0 µM) was 98.5% (active). The growth inhibition [6, 7] was -2%, the growth inhibition [6, 8] was 91% (active) and the growth inhibition ([6]; at 50.0 µM) was 96.8% (active).

With `CCCCCCCCCCCC(=O)N(CCOC(=O)c1ccco1)CCOC(=O)c1ccco1` the growth inhibition [1, 7] was 46%, the growth inhibition [1, 8] was 96% (active) and the growth inhibition ([1]; at 50.0 µM) was 99% (active). For the same compound, the growth inhibition [2, 7] was 43%, the growth inhibition [2, 8] was 99% (active) and the growth inhibition ([2]; at 50.0 µM) was 99% (active). The growth inhibition [3, 7] was 31%, the growth inhibition [3, 8] was 98% (active) and the growth inhibition ([3]; at 50.0 µM) was 99.2% (active). For the same compound, the growth inhibition [4, 7] was 29%, the growth inhibition [4, 8] was 98% (active) and the growth inhibition ([4]; at 50.0 µM) was 98.5% (active). The growth inhibition [5, 7] was 34%, the growth inhibition [5, 8] was 96% (active) and the growth inhibition ([5]; at 50.0 µM) was 97.8% (active). The growth inhibition [6, 7] was 34%, the growth inhibition [6, 8] was 97% (active) and the growth inhibition ([6]; at 50.0 µM) was 98.8% (active).

In the case of `CC(=O)N1C(c2[nH]c3ccccc3c2-c2ccccc2)CCN1c1ccccc1` (configuration not stated), the growth inhibition [1, 7] is reported as -12%, the growth inhibition [1, 8] is reported as 74% (active) and the growth inhibition ([1]; at 50.0 µM) is reported as 64.1%. It also gave a growth inhibition [2, 7] of -2%, a growth inhibition [2, 8] of 51% and a growth inhibition ([2]; at 50.0 µM) of 54.7%. For the same compound, the growth inhibition [3, 7] was 14%, the growth inhibition [3, 8] was 87% (active) and the growth inhibition ([3]; at 50.0 µM) was 83.2% (active). For the same compound, the growth inhibition [4, 7] was 7%, the growth inhibition [4, 8] was 73% (active) and the growth inhibition ([4]; at 50.0 µM) was 69.9%. The growth inhibition [5, 7] was -5%, the growth inhibition [5, 8] was 87% (active) and the growth inhibition ([5]; at 50.0 µM) was 63.2%. For the same compound, the growth inhibition [6, 7] was -9%, the growth inhibition [6, 8] was 83% (active) and the growth inhibition ([6]; at 50.0 µM) was 71% (active).

In the case of `N=C(N)SCc1nc(-c2ccc(Cl)cc2)no1`, the growth inhibition [1, 7] is reported as 18%, the growth inhibition [1, 8] is reported as 77% (active) and the growth inhibition ([1]; at 50.0 µM) is reported as 94.3% (active). For the same compound, the growth inhibition [2, 7] was 8%, the growth inhibition [2, 8] was 57% and the growth inhibition ([2]; at 50.0 µM) was 87.5% (active). The growth inhibition [3, 7] was 0%, the growth inhibition [3, 8] was 78% (active) and the growth inhibition ([3]; at 50.0 µM) was 90.1% (active). The growth inhibition [4, 7] was 0%, the growth inhibition [4, 8] was 61% and the growth inhibition ([4]; at 50.0 µM) was 70% (active). The growth inhibition [5, 7] was -4%, the growth inhibition [5, 8] was 72% (active) and the growth inhibition ([5]; at 50.0 µM) was 94% (active). For the same compound, the growth inhibition [6, 7] was -10%, the growth inhibition [6, 8] was 64% and the growth inhibition ([6]; at 50.0 µM) was 84.9% (active).

For `OC(CCN1CCOCC1)c1ccc(Sc2ccccc2)cc1` (configuration not stated), the growth inhibition [1, 7] was 55%, the growth inhibition [1, 8] was 29% and the growth inhibition ([1]; at 50.0 µM) was 98% (active). The growth inhibition [2, 7] was 46%, the growth inhibition [2, 8] was 21% and the growth inhibition ([2]; at 50.0 µM) was 98.9% (active). For the same compound, the growth inhibition [3, 7] was 61%, the growth inhibition [3, 8] was 59% and the growth inhibition ([3]; at 50.0 µM) was 98.6% (active). It also gave a growth inhibition [4, 7] of 53%, a growth inhibition [4, 8] of 15% and a growth inhibition ([4]; at 50.0 µM) of 67.1%. For the same compound, the growth inhibition [5, 7] was 88% (active), the growth inhibition [5, 8] was 88% (active) and the growth inhibition ([5]; at 50.0 µM) was 99.3% (active). The growth inhibition [6, 7] was 62%, the growth inhibition [6, 8] was 58% and the growth inhibition ([6]; at 50.0 µM) was 97.2% (active).

`CCOC(=O)C(C#N)NC(C)=O` (configuration not stated) showed a growth inhibition [1, 7] of 3%, a growth inhibition [1, 8] of 1% and a growth inhibition ([1]; at 50.0 µM) of 68%. It also gave a growth inhibition [2, 7] of 0%, a growth inhibition [2, 8] of 1% and a growth inhibition ([2]; at 50.0 µM) of 49.3%. The growth inhibition [3, 7] was 0%, the growth inhibition [3, 8] was 1% and the growth inhibition ([3]; at 50.0 µM) was 75.4% (active). It also gave a growth inhibition [4, 7] of -1%, a growth inhibition [4, 8] of 0% and a growth inhibition ([4]; at 50.0 µM) of 3.05%. It also gave a growth inhibition [5, 7] of 0%, a growth inhibition [5, 8] of -5% and a growth inhibition ([5]; at 50.0 µM) of 69%. For the same compound, the growth inhibition [6, 7] was 3%, the growth inhibition [6, 8] was 3% and the growth inhibition ([6]; at 50.0 µM) was 57.8%.

In the case of `O=[N+]([O-])c1cnc(F)c(Br)c1`, the growth inhibition [1, 7] is reported as 99% (active), the growth inhibition [1, 8] is reported as 99% (active) and the growth inhibition ([1]; at 50.0 µM) is reported as 99.1% (active). For the same compound, the growth inhibition [2, 7] was 99% (active), the growth inhibition [2, 8] was 100% (active) and the growth inhibition ([2]; at 50.0 µM) was 99.2% (active). For the same compound, the growth inhibition [3, 7] was 99% (active), the growth inhibition [3, 8] was 99% (active) and the growth inhibition ([3]; at 50.0 µM) was 99.2% (active). For the same compound, the growth inhibition [4, 7] was 98% (active), the growth inhibition [4, 8] was 99% (active) and the growth inhibition ([4]; at 50.0 µM) was 98.7% (active). The growth inhibition [5, 7] was 99% (active), the growth inhibition [5, 8] was 99% (active) and the growth inhibition ([5]; at 50.0 µM) was 99.1% (active). The growth inhibition [6, 7] was 99% (active), the growth inhibition [6, 8] was 99% (active) and the growth inhibition ([6]; at 50.0 µM) was 99.3% (active).

For `CCOC(=O)C1=C(C)NC(C)=C(C(=O)OCC)C1c1c(-c2ccccc2)noc1C`, the growth inhibition [1, 7] was 23%, the growth inhibition [1, 8] was 84% (active) and the growth inhibition ([1]; at 50.0 µM) was 6.6%. For the same compound, the growth inhibition [2, 7] was 7%, the growth inhibition [2, 8] was 62% and the growth inhibition ([2]; at 50.0 µM) was -2.3%. It also gave a growth inhibition [3, 7] of 18%, a growth inhibition [3, 8] of 69% and a growth inhibition ([3]; at 50.0 µM) of 2.2%. It also gave a growth inhibition [4, 7] of 0%, a growth inhibition [4, 8] of 40% and a growth inhibition ([4]; at 50.0 µM) of -3.5%. For the same compound, the growth inhibition [5, 7] was 1%, the growth inhibition [5, 8] was 70% (active) and the growth inhibition ([5]; at 50.0 µM) was 0.85%. For the same compound, the growth inhibition [6, 7] was 2%, the growth inhibition [6, 8] was 61% and the growth inhibition ([6]; at 50.0 µM) was 11.9%.
